Bioassay records (PubChem BioAssay)
Rows were chosen to be rich in hits. Some 9.6% of all compounds tested hit in one or more screens of this group.
PTEN del growth: growth suppression of PTEN-null HCT116, primary screen, cell-based, CellTiter-Glo | HCT116 PTEN-null viability, 60 h; hits give low values | viability, % at 10 µM | 140,000 tested, 1.2% active | AID 827, 2007;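 active = viability at or below a set limit, 4 SD under the median of all tested compounds, cut at about 3.7% in these data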;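 note: PTEN knockout HCT116 line with beta catenin targeted HCT116 as companion control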
HCT116 bCat-KO: primary screen for growth suppressors in beta-catenin knockout HCT116 cells (colon tumor, human); HCT116 beta-catenin knockout viability, CellTiter-Glo, 60 h; hits give low values; viability, % at 10 µM; 140,000 tested, 1.5% active; AID 818, 2007;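 active = viability at or under a set limit, the compound median less 4 SD, cut at about 6% in these data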;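 note: 0% = Hyamine 1622 control at 20 µM and 100% = untreated cell control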
Autophagy HCS: autophagy modulators in MEF cells, primary screen, imaging, high-content, MEF GFP-LC3 | MEF GFP-LC3 puncta imaging; test concentration mostly 10 µM | calls only at 10 µM (by protocol) | 190,000 tested, 0.98% active;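 active = percentage of spot-positive cells more than 3 SD above its plate mean, without a fluorescence outlier flag or 80% toxicity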;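 note: spot-positive cell cutoff set from DMSO-treated cells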
INS promoter inh: inhibitors of insulin promoter-driven GFP, primary screen, imaging, TRM-6 cells (human fetal islet line), eGFP reporter, cell count; inhibition, % at 2 µM; 130,000 tested, 0.9% active; reporter expression induced with tamoxifen;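 active = inhibition above the mean plus 3 SD, with well images judged a real hit on visual review, cut at about 60% in these data, passing the limit was not always enough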
Insulin prom up: insulin promoter activators in MIN6 cells, imaging, high-content screening, mouse beta cells | z-score at 5 µM | MIN6 insulin promoter-GFP reporter; hits give high values | 190,000 tested, 0.3% active;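 active = z-score above 3 at 5 µM with at least 500 cells counted in the well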
L major viab: Leishmania major promastigote growth inhibition, primary screen; inhibition, % at 10 µM; 200,000 tested, 9% active; Leishmania major promastigotes, resazurin fluorescence viability; AID 1063, 2008; in the data active = inhibition above about 50%;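 note: promastigotes grown with compound for 44 hours at 28 °C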
The depositor's hits bear a star.

What do the screens show for `O=[N+]([O-])c1cc(O)c2ncccc2c1`?
Autophagy HCS: inactive; INS promoter inh: -33; Insulin prom up: 0.82; L major viab: 100*

Results for O=C(Nc1ccc(S(=O)(=O)N2CCOCC2)cc1)c1ccc(Cl)cc1 ?
Insulin prom up: 0.49

How did CCc1cccc(CC)c1N(COC)C(=O)Cn1c(C(C)O)nc2ccccc21 (centres undefined) do in these assays?
PTEN del growth: 75; HCT116 bCat-KO: 80; Insulin prom up: 0.17; L major viab: 5

Results for CCC1CCCCN1CCCNC(=O)c1cn(CC)c2ccc(S(=O)(=O)N3CCc4ccccc4C3)cc2c1=O (centres undefined) ?
Autophagy HCS: inactive; INS promoter inh: 0; Insulin prom up: -0.78; L major viab: 98*

Results for CCOc1cccc(N2C(=O)CC(NNC(=O)c3ccc(Br)o3)C2=O)c1 (centres undefined) ?
Insulin prom up: -0.34

How did CS(=O)(=O)N1CCc2cc(C(=O)N3CCCCC3)ccc21 do in these assays?
PTEN del growth: 104; HCT116 bCat-KO: 102; Autophagy HCS: inactive; INS promoter inh: -53; L major viab: -5

Results for COc1ccc2cc(C(c3nnnn3C(C)(C)C)N3CCSCC3)c(=O)[nH]c2c1 (centres undefined) ?
PTEN del growth: 97; HCT116 bCat-KO: 104; Autophagy HCS: inactive; INS promoter inh: 33; Insulin prom up: 0.52; L major viab: -6

Results for COc1cc2c(cc1NC(=O)C(C)OC(=O)/C=C/c1ccc(OC(F)F)cc1)oc1ccccc12 (centres undefined) ?
PTEN del growth: 78; HCT116 bCat-KO: 83; Autophagy HCS: inactive; INS promoter inh: -6; Insulin prom up: -0.15; L major viab: 80*

What do the screens show for `Cc1ccc(NC(=O)[C@@H]2CCCN2S(=O)(=O)c2ccccc2C(F)(F)F)cc1S(=O)(=O)N1CCOCC1`?
PTEN del growth: 87; HCT116 bCat-KO: 87; Autophagy HCS: inactive; INS promoter inh: -12; Insulin prom up: -0.21; L major viab: 98*

Results for CCOc1ccc(CN(C)C(=O)c2cccnc2OCC)cc1OC ?
Autophagy HCS: inactive; Insulin prom up: -0.56; L major viab: -7

How did COc1ccccc1C(=O)OCc1nc(N)nc(Nc2ccccc2C)n1 do in these assays?
PTEN del growth: 83; HCT116 bCat-KO: 90; Autophagy HCS: inactive; Insulin prom up: 0.78; L major viab: 3

Results for CSc1ccc(CNc2ccc(C)cc2)cc1 ?
PTEN del growth: 88; HCT116 bCat-KO: 82; Autophagy HCS: inactive; Insulin prom up: 0.13; L major viab: 100*

What do the screens show for `O=C(OCCCCN1C(=O)c2ccccc2C1=O)c1ccc(S(=O)(=O)N2CCCC2)cc1`?
PTEN del growth: 107; HCT116 bCat-KO: 89; Autophagy HCS: inactive; INS promoter inh: 0; Insulin prom up: 0.61; L major viab: -10

Results for S=C(Nc1ccc(Oc2ccccc2)cc1)NC1CCCC1 ?
PTEN del growth: 90; HCT116 bCat-KO: 95; Autophagy HCS: inactive; INS promoter inh: 8; Insulin prom up: -1; L major viab: 45

What do the screens show for `COc1ccc(N/N=C(\C#N)C(=N)N2CCCCC2)cc1`?
Insulin prom up: -0.03

Results for O=C1CC(N2CCN(CCc3ccccn3)CC2)C(=O)N1c1ccc(Cl)cc1 (centres undefined) ?
PTEN del growth: 88; HCT116 bCat-KO: 70; Autophagy HCS: inactive; INS promoter inh: 21; L major viab: 0

Results for COc1ccc(NC(=O)CC2C(=O)N(Cc3ccccc3)C(=S)N2CCN2CCOCC2)cc1 (centres undefined) ?
Autophagy HCS: inactive; INS promoter inh: -333; Insulin prom up: 0.32; L major viab: 98*

What do the screens show for `Cn1c(=O)n(C)c2cc([N+](=O)[O-])c(N3CCN(C(=O)C(C)(C)C)CC3)cc21`?
Autophagy HCS: inactive; INS promoter inh: 71*; Insulin prom up: -0.66; L major viab: 2

How did Nc1nc(-c2ccccn2)nc(N)c1Cc1ccc(Cl)cc1Cl do in these assays?
Autophagy HCS: active; INS promoter inh: -43; Insulin prom up: 0.29; L major viab: 101*

What do the screens show for `O=[N+]([O-])c1ccc(O)c(C=Nc2cccc3ncccc23)c1`?
Autophagy HCS: inactive; INS promoter inh: 25; L major viab: 1

Results for CSC(=S)N/N=C(\C)c1ccccc1 ?
Autophagy HCS: inactive; INS promoter inh: 53; Insulin prom up: -0.34; L major viab: 100*

Results for CNCc1ccccc1Sc1ccc(OC)cc1 ?
PTEN del growth: 89; HCT116 bCat-KO: 92; Autophagy HCS: inactive; Insulin prom up: -0.54; L major viab: 9

Results for Cc1onc(-c2ccccc2Cl)c1C(=O)Oc1cccc2cccnc12 ?
Autophagy HCS: inactive; INS promoter inh: -19; Insulin prom up: -0.84; L major viab: 28

How did O=C(NC(NC(=S)Nc1c(Cl)cccc1Cl)C(Cl)(Cl)Cl)OCc1ccccc1 (centres undefined) do in these assays?
PTEN del growth: 45; HCT116 bCat-KO: 57; Autophagy HCS: inactive; INS promoter inh: 41; Insulin prom up: -0.04; L major viab: 98*

What do the screens show for `COc1cc(CN2CCN(c3ccc(C)cc3)CC2)cc([N+](=O)[O-])c1O`?
PTEN del growth: 84; HCT116 bCat-KO: 89; Autophagy HCS: inactive; INS promoter inh: 16; Insulin prom up: 1.3; L major viab: 86*

How did N/C(=N\OC(=O)CSc1ccccc1)c1cccc([N+](=O)[O-])c1 do in these assays?
PTEN del growth: 98; HCT116 bCat-KO: 93; Autophagy HCS: inactive; INS promoter inh: -7; Insulin prom up: 0.06; L major viab: 81*

What do the screens show for `CCN1CCN(c2ccc([N+](=O)[O-])cc2S(=O)(=O)N2CCOCC2)CC1`?
Autophagy HCS: inactive; Insulin prom up: 1.2; L major viab: -6

How did O=[N+]([O-])c1ccc(Cc2nnc(-c3ccccc3Cl)o2)cc1 do in these assays?
Autophagy HCS: inactive; INS promoter inh: -344; L major viab: 17

Results for CN1c2ccccc2C(C)(C)C12C=Cc1cc(O)ccc1O2 (centres undefined) ?
PTEN del growth: 24; HCT116 bCat-KO: 42; Autophagy HCS: inactive; INS promoter inh: -73; Insulin prom up: -2.9; L major viab: 99*

What do the screens show for `Cc1ccc(C)c(OCC(=O)NCCN(C)C)c1`?
PTEN del growth: 94; HCT116 bCat-KO: 94; Autophagy HCS: inactive; INS promoter inh: -41; Insulin prom up: 0.04; L major viab: -3
